Screen size: about 320,000 compounds; about 210 (0.066%) were called active.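 Rule for the calls: active = GFP response relative to DMSO above a set limit, near the screen mean plus 3 SD (cut at about 150% in these data); inconclusive = Fewer than 70 cells measured for a yeast strain; inactive = the rest.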 Many of the other results were omitted from the sample, so actives are more common in it than they were.

A short description of the test: TOR pathway RTG branch CIT2 reporter changes – S. cerevisiae, GFP fusion, multiplex flow cytometry, MLPCN library, primary screen (AID 2029).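 Note: ratio of well median GFP fluorescence to mean of DMSO wells on the plate.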 The note with it: S. cerevisiae CIT2-GFP strain, 3 h, at 10 µM, hits give high values, 100 means same as DMSO wells. Background: In flow cytometry, cells or beads pass a laser one at a time.
In the case of `O=C(c1cc2ccccc2o1)N1CCN(Cc2ccccc2)CC1`, the GFP response vs DMSO is 94.7% (inactive). `C=CCNc1nc(Nc2ccc(Cl)cc2)nc(OC)n1`: the GFP response vs DMSO is 87% (inactive). Turning to `Cc1cccc(Nc2nc3c(S(=O)(=O)c4ccccc4)nnn3c3ccccc23)c1C`, the GFP response vs DMSO is 632% [may fluoresce green] (active).

For `CCOc1cc(CN2CCCC(CO)(Cc3ccc(F)cc3F)C2)ccc1OC` (stereo not drawn), the GFP response vs DMSO is 98% (inactive). As to `COc1cc(/C=C/C(=O)O)cc(S(=O)(=O)Nc2ccccc2SC)c1OC`, the GFP response vs DMSO is 110% (inactive).

`CCc1nc2cccnc2n1-c1ccc(C(=O)O)cc1`: the GFP response vs DMSO is 102% (inactive). As to `CN(NS(=O)(=O)c1cccs1)c1ncc(C(F)(F)F)cc1Cl`, the GFP response vs DMSO is 171% [may fluoresce green] (active).

`CCCOc1ccc(C2NC(=O)NC(c3ccccc3)=C2C(C)=O)cc1OCC` (stereo not drawn): the GFP response vs DMSO is 98.7% (inactive).

With `CC(=O)N1CC2(C)CN(C(C)=O)CC(C)(C1)C2=O`, the GFP response vs DMSO was 107% (inactive).

In the case of `CC(=O)N(CCCN(C)C)c1nc2ccc(C)cc2s1`, the GFP response vs DMSO was 111% (inactive).

As for `COc1ccc(-n2nnc3c(=O)n(CC(=O)N4CCC(Cc5ccccc5)CC4)cnc32)cc1`, the GFP response vs DMSO was 89.3% (inactive).

With `CCCCCc1nnc(NC(=O)c2ccc(=O)n(C)n2)s1`, the GFP response vs DMSO is 113% (inactive). With `COc1cc([N+](=O)[O-])cc([N+](=O)[O-])c1NC(=O)N1CCOCC1`, the GFP response vs DMSO was 110% (inactive). Consider `COc1ccc(CCNC(=O)C(=O)Nc2ccc3nc4n(c(=O)c3c2)CCCCC4)cc1OC`, for which the GFP response vs DMSO was 96.1% (inactive).

For the compound `O=C(c1ccco1)N1CCN(C(=O)C2CC(c3ccc(Cl)c(Cl)c3)=NO2)CC1` (stereo not drawn), the GFP response vs DMSO was 89% (inactive). For the compound `CC(=O)Nc1ccc(S(=O)(=O)Nc2ccc(-c3ccc4nnc(C)n4n3)cc2)cc1`, the GFP response vs DMSO is 102% (inactive). With `O=C(NN1C(=O)C2CCCCC2C1=O)c1ccco1` (stereo not drawn) the figure was 104% (inactive); with `CC(C)(C)CN1C(=O)C(=O)NC[C@H]1Cc1cccc2ccccc12`, 101% (inactive). With `CCc1cccc2c3c([nH]c12)C(CC)(CC(=O)O)OCC3` (stereo not drawn) the figure was 83.9% (inactive); with `CCN1/C(=C/c2ccc3ccc(C)cc3[n+]2CC)Sc2ccccc21`, 337% [may fluoresce green] (active); with `Cc1cccc(C)c1NC(=O)C(Cl)C(=O)c1ccccc1` (stereo not drawn), 87.7% (inactive). On to `CCN(CC)P(=O)(/C(Cl)=C\Nc1c(C)n(C)n(-c2ccccc2)c1=O)N(CC)CC`, for which the GFP response vs DMSO was 113% (inactive). On to `COc1ccc(NC(=O)CCn2ccnc2)c(OC)c1`, for which the GFP response vs DMSO was 106% (inactive). As for `Cc1cc(C)cc(NS(=O)(=O)Cc2ccccc2)c1`, the GFP response vs DMSO was 103% (inactive). With `O=C(CSc1nnc(Nc2ccccc2F)s1)NC1CCCC1` the figure was 85.1% (inactive); with `O=C(N/N=C1\CCSC1)c1cc(Cl)ccc1O`, 102% (inactive); with `NC(=O)c1oc2ccccc2c1NC(=O)CS(=O)(=O)c1ccccc1`, 110% (inactive). For `CN(C)S(=O)(=O)c1cc(C(=O)Nc2ccn(C)n2)c(Cl)cc1Cl`, the GFP response vs DMSO was 6000% [may fluoresce green] (active). As to `O=C(N/N=C/c1c[nH]c2ccccc12)c1ccccc1O`, the GFP response vs DMSO is 80.8% (inactive). For the compound `CCOc1cccc(-c2nnc(SCC(=O)NC3CC3)n2C)c1`, the GFP response vs DMSO is 98.9% (inactive).

Turning to `CC(=O)Nc1ccc(NC(=O)C(C)n2c3ccccc3c3nc(=O)cc(C)n32)cc1` (stereo not drawn), the GFP response vs DMSO is 109% (inactive). Take `Cc1ccc(NC(=O)CN(C)C(=O)COC(=O)C(C)(C)Oc2ccc(Cl)cc2)cc1`: the GFP response vs DMSO was 109% (inactive).

For `Nc1ccc(OCC(O)C[n+]2ccc(CCS(=O)(=O)[O-])cc2)cc1` (stereo not drawn), the GFP response vs DMSO was 90% (inactive).

The record behind these values is PubChem BioAssay AID2029 (NMMLSC, 2009).
